The panel holds about 79,000 compounds, 15% with a hit somewhere; the sample as a whole holds those more often. Unmarked numbers belong to inactive results. Activity calls are given as the source filed them. Rule as the data show it: active = growth inhibition above about 70%; inactive = the rest.
Tests used:
[1] = NCI Yeast Anticancer Drug Screen. Data for the rad52 strain (AID 147);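 also: 0% = growth of vehicle-treated control cultures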; details: S. cerevisiae rad52 mutant growth inhibition, active compounds read high
In short: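 Measured: yeast growth inhibition. System: strain with a defined DNA damage repair alteration. Reference: vehicle-treated control cultures.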

[2] = NCI Yeast Anticancer Drug Screen. Data for the rad50EPP+ strain (AID 151);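 also: 0% = growth of vehicle-treated control cultures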; details: S. cerevisiae rad50 mutant strain, active compounds read high
In short: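 One strain with a rad50 alteration (rad50EPP+) was compound-treated, its growth then compared to that of vehicle controls.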

[3] = NCI Yeast Anticancer Drug Screen. Data for the mgt1 strain (AID 153); details: S. cerevisiae mgt1 mutant growth inhibition, active compounds read high
In short: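 After exposure of the mgt1 yeast mutant to compound, growth was measured and reported as inhibition compared with vehicle controls.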

[4] = NCI Yeast Anticancer Drug Screen. Data for the rad50 strain (AID 155);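 also: 0% = growth of vehicle-only cultures of the same strain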; details: S. cerevisiae rad50 strain growth inhibition, active compounds read high
In short: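 Vehicle-treated cultures provide the reference for the growth inhibition reported for compound-exposed, repair-deficient yeast.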

[5] = NCI Yeast Anticancer Drug Screen. Data for the mec2-1 strain (AID 157); details: S. cerevisiae mec2-1 strain, active compounds read high
In short: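 Test agents were screened against the mec2-1 yeast strain, with defined DNA repair or cell cycle alteration. Growth was scored as inhibition against vehicle-only controls.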

[6] = NCI Yeast Anticancer Drug Screen. Data for the rad14 strain (AID 159);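 also: 0% = growth of vehicle-treated control cultures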; details: S. cerevisiae rad14 strain growth inhibition, active compounds read high
In short: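 Inhibition of growth is reported for a repair-deficient yeast mutant following compound treatment, calculated relative to cultures that received vehicle.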

[7] = NCI Yeast Anticancer Drug Screen. Data for the sgs1 mgt1 strain (AID 161);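 also: 0% = growth of cultures given vehicle only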; details: S. cerevisiae sgs1 mgt1 strain, active compounds read high
In short: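 Genetically altered yeast, compound exposure, growth inhibition relative to vehicle.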

[8] = NCI Yeast Anticancer Drug Screen. Data for the CLN2oe strain (AID 163);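 also: 0% = growth of vehicle-only control cultures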; details: S. cerevisiae CLN2oe strain, active compounds read high
In short: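 Here, growth inhibition in a cell-cycle-altered yeast strain after compound exposure was quantified against vehicle control growth.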

[9] = NCI Yeast Anticancer Drug Screen. Data for the cln2 rad14 strain (AID 165);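 also: 0% = growth equal to vehicle treated cultures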; details: S. cerevisiae cln2 rad14 strain, active compounds read high
In short: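 Growth of compound-exposed yeast (cln2 rad14 genotype) measured and expressed as inhibition relative to vehicle.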

[10] = NCI Yeast Anticancer Drug Screen. Data for the bub3 strain (AID 167); details: S. cerevisiae bub3 mutant strain, active compounds read high
In short: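 Mutant yeast screening strain plus compound; vehicle-treated cultures serve as the 0% inhibition reference.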

[11] = NCI Yeast Anticancer Drug Screen. Data for the wt2 strain (AID 169); details: S. cerevisiae wt2 strain growth inhibition, active compounds read high
In short: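 Genetically defined yeast strains from a DNA-repair/cell-cycle panel were used. Compound-exposed yeast growth was measured, and the inhibition was calculated relative to vehicle treatment.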

[12] = NCI Yeast Anticancer Drug Screen. Data for the mlh1 strain (AID 171);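 also: 0% = growth of vehicle-treated control cultures of the same strain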; details: S. cerevisiae mlh1 strain growth inhibition, active compounds read high
In short: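 Here the genetically defined yeast mutant is grown with each compound, and the extent to which its growth falls below that of vehicle-exposed cells is reported.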

[13] = NCI Yeast Anticancer Drug Screen. Data for the sgs1 strain (AID 173);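 also: 0% = growth of vehicle-only control cultures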; details: S. cerevisiae sgs1 mutant, active compounds read high
In short: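 Relative growth inhibition, referenced to vehicle, was determined in a yeast strain with a defined alteration affecting DNA damage repair or cell cycle control after compound exposure.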

[14] = NCI Yeast Anticancer Drug Screen. Data for the mlh1 rad18 strain (AID 175); details: S. cerevisiae mlh1 rad18 strain growth inhibition, active compounds read high
In short: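 In this whole-cell yeast screen, a strain with altered DNA damage repair is challenged with compound, and its growth is measured against matched vehicle-treated controls.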

[15] = NCI Yeast Anticancer Drug Screen. Data for the rad18 strain (AID 177); details: S. cerevisiae rad18 mutant growth inhibition, active compounds read high
In short: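 Screen uses a yeast strain with a defined lesion in DNA damage repair; compound effect is read as loss of growth compared to untreated vehicle cultures.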

[16] = at 5.0 µM (retest, dose inferred, filed as 0.5)
[17] = at 50.0 µM (retest, dose inferred, filed as 5.0)

CC(C)(CN1CCCCC1)C(=O)/C=C/c1c(Cl)cccc1Cl
growth inhibition ([1]; at 1.2 µM): 12% | growth inhibition ([1]; at 3.7 µM): 35% | growth inhibition ([1]; at 11.0 µM): 68% | growth inhibition ([1]; at 33.0 µM): 98% (active) | growth inhibition ([1]; at 100.0 µM): 98% (active) | growth inhibition ([2]; at 1.2 µM): -2% | growth inhibition ([2]; at 3.7 µM): 0% | growth inhibition ([2]; at 11.0 µM): 22% | growth inhibition ([2]; at 33.0 µM): 50% | growth inhibition ([2]; at 100.0 µM): 47% | growth inhibition ([3]; at 1.2 µM): 10% | growth inhibition ([3]; at 3.7 µM): 37% | growth inhibition ([3]; at 11.0 µM): 81% (active) | growth inhibition ([3]; at 33.0 µM): 98% (active) | growth inhibition ([3]; at 100.0 µM): 99% (active) | growth inhibition ([4]; at 1.2 µM): 11% | growth inhibition ([4]; at 3.7 µM): 29% | growth inhibition [4, 16]: 2% | growth inhibition ([4]; at 11.0 µM): 67% | growth inhibition ([4]; at 33.0 µM): 97% (active) | growth inhibition [4, 17]: 99% (active) | growth inhibition ([4]; at 50.0 µM): 75.8% (active) | growth inhibition ([4]; at 100.0 µM): 97% (active) | growth inhibition ([5]; at 1.2 µM): 16% | growth inhibition ([5]; at 3.7 µM): 20% | growth inhibition [5, 16]: 14% | growth inhibition ([5]; at 11.0 µM): 51% | growth inhibition ([5]; at 33.0 µM): 94% (active) | growth inhibition [5, 17]: 97% (active) | growth inhibition ([5]; at 50.0 µM): 83.9% (active) | growth inhibition ([5]; at 100.0 µM): 97% (active) | growth inhibition ([6]; at 1.2 µM): 44% | growth inhibition ([6]; at 3.7 µM): 54% | growth inhibition ([6]; at 11.0 µM): 92% (active) | growth inhibition ([6]; at 33.0 µM): 99% (active) | growth inhibition ([6]; at 100.0 µM): 99% (active) | growth inhibition [7, 16]: 21% | growth inhibition [7, 17]: 98% (active) | growth inhibition ([7]; at 50.0 µM): 86.9% (active) | growth inhibition ([8]; at 1.2 µM): 30% | growth inhibition ([8]; at 3.7 µM): 54% | growth inhibition ([8]; at 11.0 µM): 79% (active) | growth inhibition ([8]; at 33.0 µM): 93% (active) | growth inhibition ([8]; at 100.0 µM): 98% (active) | growth inhibition [9, 16]: 55% | growth inhibition [9, 17]: 99% (active) | growth inhibition ([9]; at 50.0 µM): 86.4% (active) | growth inhibition ([10]; at 1.2 µM): 27% | growth inhibition ([10]; at 3.7 µM): 49% | growth inhibition [10, 16]: 9% | growth inhibition ([10]; at 11.0 µM): 91% (active) | growth inhibition ([10]; at 33.0 µM): 98% (active) | growth inhibition [10, 17]: 99% (active) | growth inhibition ([10]; at 50.0 µM): 88.8% (active) | growth inhibition ([10]; at 100.0 µM): 98% (active) | growth inhibition ([11]; at 1.2 µM): 19% | growth inhibition ([11]; at 3.7 µM): 28% | growth inhibition ([11]; at 11.0 µM): 71% (active) | growth inhibition ([11]; at 33.0 µM): 98% (active) | growth inhibition ([11]; at 100.0 µM): 98% (active) | growth inhibition ([12]; at 1.2 µM): 1% | growth inhibition ([12]; at 3.7 µM): 14% | growth inhibition ([12]; at 11.0 µM): 38% | growth inhibition ([12]; at 33.0 µM): 90% (active) | growth inhibition ([12]; at 100.0 µM): 97% (active) | growth inhibition ([13]; at 1.2 µM): 0% | growth inhibition ([13]; at 3.7 µM): 38% | growth inhibition ([13]; at 11.0 µM): 73% (active) | growth inhibition ([13]; at 33.0 µM): 98% (active) | growth inhibition ([13]; at 100.0 µM): 98% (active) | growth inhibition [14, 16]: 30% | growth inhibition [14, 17]: 98% (active) | growth inhibition ([14]; at 50.0 µM): 87.7% (active) | growth inhibition ([15]; at 1.2 µM): 31% | growth inhibition ([15]; at 3.7 µM): 57% | growth inhibition ([15]; at 11.0 µM): 89% (active) | growth inhibition ([15]; at 33.0 µM): 98% (active) | growth inhibition ([15]; at 100.0 µM): 98% (active)

From PubChem BioAssay (NCI)
